Compound activity from PubChem BioAssay.
Most compounds without a hit are left out; they make up all but 7.8% or so of the library.
NOMO-1 viab: STK33 inhibitor candidate reducing NOMO-1 cell viability; inhibition, % (test concentration not listed); 7.5% of 37,000 active; NOMO-1 AML viability, CellTiter-Glo luminescence, 72 h; in the data active means inhibition above about 80%
MITF inh: MITF inhibition. TRPM1 promoter luciferase, luminescence, 24 h. inhibition, % (test concentration not listed). 0.28% of 37,000 active. AID 2240; in the data active means inhibition above about 85%;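 further: human melanocyte line stably carrying TRPM1 promoter luciferase reporter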
Shh pathway inh: Sonic Hedgehog pathway inhibition; Shh-LIGHT2 Gli-luciferase reporter, 30 h; 2.1% of 22,000 active; inhibition, % (concentration not given with the values); AID 2313;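 active means mean inhibition across valid replicates above about 65%, limit read from the data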;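 further: pathway switched on by Shh-conditioned medium diluted 1 in 25 in low serum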
* = called active by the depositor; ? = inconclusive; nt = no result shown.

SMILES	NOMO-1 viab	MITF inh	Shh pathway inh
C=CCN1CC[C@]23c4c5ccc(O)c4OC2C(=O)CC[C@@]3(O)[C@H]1C5 (stereo partly specified)	15.4	-12.0	36.7
CC1(C)CCC[C@]2(C)c3cc(O)c(O)cc3C(=O)CC12 (stereo partly specified)	nt	nt	2.0
C[C@]1(C(=O)O)CCC[C@]2(C)c3cc(O)ccc3CC[C@@H]12	nt	nt	-48.7
COc1ccc2c(c1O)-c1c3c(cc4c1C(C2)N(C)CC4)OCO3 (stereo unspecified)	nt	nt	5.3
C/C=C(\C)[C@H](O)[C@H](C)/C=C(C)/C=C/C/C(C)=C/Cc1[nH]c(OC)c(OC)c(=O)c1C	98.6*	96.2*	55.4
CC1=CC(=O)c2c(O)cccc2C1=O	105.4*	97.3*	97.4*
Cc1ccc(C(C)C)cc1OP1(=O)COc2ccccc2OC1	31.8	-12.7	-5.4
N#CC(C#N)=NNc1ccc(OC(F)(F)F)cc1	141.3*	66.8	82.3*
COc1ccc2c(c1OC)C(=O)O[C@H]2[C@H]1c2cc3c(cc2CCN1C)OCO3	15.1	-3.3	53.5
C/C1=C/C(=O)O[C@@H]2C[C@@H](CC[C@H](C)/C=C\CC1)O[C@@](O)([C@@H]1CSC(=O)N1)C2	113.7*	47.8	101.9*
CC[C@@H]1/C=C\C=C\C[C@H](C)C(O)[C@](C)(O)C(=O)[C@H](C)C(O)[C@H](C)C(=O)[C@H](C)[C@@H](O)[C@H](C)/C=C/C(=O)O[C@H]2[C@@H](C)[C@@H](CC1)O[C@@]1(CC[C@@H](C)[C@@H](C[C@H](C)O)O1)[C@@H]2C (stereo partly specified)	123.7*	75.5	107.5*
COc1ccc(C[C@H]2NC[C@H](O)[C@H]2OC(C)=O)cc1	120.0*	104.1*	106.5*
C=CCC1(NCCc2ccccc2)CCCCC1	13.9	-20.5	nt
CCc1nc2ccccc2c(=O)n1-c1ccccc1Cl	104.4*	24.7	-32.3
O=C(c1ccccc1)N1CC2CC(C1)c1cccc(=O)n1C2 (stereo unspecified)	15.7	4.8	19.2
Cc1cc(OC(=O)N(C)C)cc(=O)n1C	16.9	-27.6	-6.3
N#C[C@@H](OC1OC(COC2OCC(O)C(O)C2O)C(O)C(O)C1O)c1ccccc1 (stereo partly specified)	31.3	-3.7	-4.4
CCCC(=O)O[C@@H]1[C@@H](C)[C@@]2(O)[C@@H](C=C(CO)C[C@]3(O)C(=O)C(C)=C[C@@H]23)[C@@H]2C(C)(C)[C@]12OC(=O)CCC	58.6	2.5	69.7*
C=CCC1(C(C)CCC)C(=O)NC(=S)NC1=O (stereo unspecified)	18.5	4.2	-10.8
O=c1cccc2n1C[C@H]1CNCC2C1	6.0	7.1	-36.1
CCOC(=O)c1c(C)n(C2CCCCC2)c2ccc(O)cc12	25.4	-0.8	22.5
C[C@@H]1O[C@@H](O[C@H]2[C@H](O)[C@@H](O)[C@H](O[C@@H]3C=C4CC[C@@H]5C(CC[C@]6(C)[C@@H](c7ccc(=O)oc7)CC[C@]56O)[C@@]4(C)CC3)O[C@@H]2CO)[C@H](O)[C@H](O)[C@H]1O (stereo partly specified)	123.5*	51.5	-7.4
O=C1CCCN1CC#CCN1CCCC1	-12.6	-3.7	4.9
CCN1C[C@@]2(COC)C3[C@@H](OC)[C@H]4[C@@H]1[C@@]3(C1C[C@]3(O)[C@H](OC(=O)c5ccccc5)C1[C@]4(OC(C)=O)[C@@H](O)[C@H]3OC)[C@@H](OC)C[C@H]2O (stereo partly specified)	55.5	-1.0	48.3
CCOC(=O)C1=NN(c2ccc(C)cc2)C2c3cccc4cccc(c34)C12 (stereo unspecified)	22.4	-62.4	nt
SMILES	NOMO-1 viab	MITF inh	Shh pathway inh
CCc1ccc(CN2CCN(Cc3cccc(OC)c3)CC2)cc1	25.9	1.0	nt
CC[C@@H](CO)NC(=O)[C@@H]1C=C2c3cccc4c3c(cn4C)C[C@H]2N(C)C1	-9.5	0.1	nt
c1ccc2nc(N3CCNCC3)ccc2c1	8.0	-4.8	?
COc1cc2c(cc1O)CCNC2C (stereo unspecified)	-0.9	-14.0	0.5
N#CC(O[C@@H]1O[C@H](CO)[C@@H](O)[C@H](O)[C@H]1O)c1ccccc1 (stereo partly specified)	-15.2	-5.4	-30.3
Fc1ccc(C(OCCN2CCN(C/C=C/c3ccccc3)CC2)c2ccc(F)cc2)cc1	119.5*	99.6*	83.9*
